# Reference: PMC4336329 (PLoS ONE, 2015)
# In all, about 310,000 compounds went through this assay and about 14,000 (4.5%) showed an effect of 50% or more. The effect is printed as a negative number. Many of the other results were omitted from the sample, so strong results are more common in it than they were.
# Target: human ether-à-go-go-related gene (hERG) potassium channel (human, UniProt Q12809)
# Test: primary screen, population patch clamp on CHO cells stably expressing hERG; higher = less effect of the substance
# 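Also: peak tail current of the secondary pulse compared with the same well before compound.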
# human ether-à-go-go-related gene (hERG) potassium channel, sequence (Q12809 whole entry, looked up): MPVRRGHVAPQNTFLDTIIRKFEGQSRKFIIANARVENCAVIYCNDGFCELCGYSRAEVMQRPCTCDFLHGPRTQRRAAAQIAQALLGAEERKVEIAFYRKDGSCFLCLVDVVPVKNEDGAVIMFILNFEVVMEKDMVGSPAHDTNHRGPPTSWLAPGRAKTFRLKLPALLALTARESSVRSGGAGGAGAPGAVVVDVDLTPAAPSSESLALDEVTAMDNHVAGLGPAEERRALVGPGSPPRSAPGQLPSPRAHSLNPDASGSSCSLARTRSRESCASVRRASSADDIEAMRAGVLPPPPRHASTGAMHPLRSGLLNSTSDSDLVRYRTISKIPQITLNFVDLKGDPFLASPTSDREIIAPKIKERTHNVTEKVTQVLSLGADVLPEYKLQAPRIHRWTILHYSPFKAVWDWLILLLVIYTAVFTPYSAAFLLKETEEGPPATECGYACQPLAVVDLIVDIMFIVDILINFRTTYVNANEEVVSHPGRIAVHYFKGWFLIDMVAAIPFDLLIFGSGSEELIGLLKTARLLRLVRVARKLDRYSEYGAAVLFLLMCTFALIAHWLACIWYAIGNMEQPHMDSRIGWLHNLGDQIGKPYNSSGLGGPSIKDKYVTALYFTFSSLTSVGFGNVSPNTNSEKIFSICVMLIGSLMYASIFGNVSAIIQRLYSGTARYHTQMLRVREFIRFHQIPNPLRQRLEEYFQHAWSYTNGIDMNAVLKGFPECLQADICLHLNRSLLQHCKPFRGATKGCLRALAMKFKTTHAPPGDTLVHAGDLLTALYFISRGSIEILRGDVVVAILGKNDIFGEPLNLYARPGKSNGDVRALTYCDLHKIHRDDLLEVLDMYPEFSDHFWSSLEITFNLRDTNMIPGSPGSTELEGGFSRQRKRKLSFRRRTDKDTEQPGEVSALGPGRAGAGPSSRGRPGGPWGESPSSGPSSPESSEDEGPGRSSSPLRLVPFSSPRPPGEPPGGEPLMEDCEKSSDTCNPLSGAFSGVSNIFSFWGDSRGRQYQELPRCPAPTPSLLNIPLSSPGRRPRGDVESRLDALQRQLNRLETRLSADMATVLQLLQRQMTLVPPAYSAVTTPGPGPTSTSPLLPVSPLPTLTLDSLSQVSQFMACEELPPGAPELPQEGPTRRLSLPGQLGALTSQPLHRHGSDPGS
row,Compound,"hERG current change (%, negative = inhibition) at 10uM [%]"
1,CC(C)C1N(C(=O)CN2CCCC2)CCN1S(=O)(=O)c1ccccc1 (stereo not drawn),11
2,Cc1cc(C(=O)N/N=C/c2ccco2)c2ccccc2n1,1.37
3,Nc1nc(NCc2ccccc2)n(-c2ccccc2)n1,14.9
4,O=C(Nc1ccc(NC(=O)c2ccc([N+](=O)[O-])o2)cc1Cl)c1ccco1,9.42
5,CCOc1cc(CNCCO)cc(Br)c1OCc1ccccc1Cl.Cl,12.5
6,COc1cccc(N2CCN(Cc3nc(N)nc(N4CCCc5ccccc54)n3)CC2)c1,-45
7,O=C(NC(=O)c1ccccc1)OCC1CCCN2CCCCC12 (stereo not drawn),-56.7
8,O=C(NCC(=O)N(CCc1ccccc1)C(C(=O)NC1CCCC1)c1cccnc1)c1ccco1 (stereo not drawn),-43.8
9,O=C(Cn1ncc2c3ccccc3n(Cc3ccccc3)c2c1=O)NCCCN1CCCC1=O,-29.8
10,Cc1ccc(Cn2c(=N)c(C(=O)NC3CCCC3)cc3c(=O)n4ccccc4nc32)cc1,-92.7
11,Cc1ccc(C2=NN(S(=O)(=O)c3ccccc3)C(c3ccco3)C2)cc1 (stereo not drawn),8.53
12,COc1ccc(CC2(CO)CCN(S(=O)(=O)c3c(C)nn(C)c3Cl)CC2)cc1,14.7
13,COc1ccccc1S(=O)Cc1ccc(C(=O)NCc2ccccc2Cl)o1 (stereo not drawn),-19.5
14,CCN(CC)S(=O)(=O)c1cccc(C(=O)Nc2ccc(C#N)cc2)c1,-77.3
15,CCOc1ccc(S(=O)(=O)NCCC(=O)NCc2ccco2)cc1,-0.369
16,COc1ccc(OC)c(-c2nn(-c3ccccc3)cc2C(=O)NCC2CCCO2)c1 (stereo not drawn),2.13
17,O=C1CCN(CCc2ccccc2)CCN1CCSc1ccc(Br)cc1,-80.1
18,C=CCNC(=O)NC(=S)c1ccccc1,-4.57
19,Cc1cccc2sc(N(CCCN(C)C)C(=O)CN3C(=O)c4ccccc4C3=O)nc12.Cl,-11.2
20,Cc1cccn2c(=O)nc(SCC(=O)NCc3ccco3)nc12,1.37

row,Compound,"hERG current change (%, negative = inhibition) at 10uM [%]"
1,O=C(Nc1ccc(S(=O)(=O)N2CCOCC2)cc1)c1ccco1,-20.3
2,Cc1ccc2[nH]c(=O)c(CN(CCCN(C)C)C(=O)Nc3cccc(Cl)c3)cc2c1,-53.6
3,CCc1cccc(NC(=O)CCCN2C(=O)C(c3ccccc3)Oc3cccnc32)c1 (stereo not drawn),-2.79
4,COc1ccc(N2C(=O)NC(=O)C(CCc3ccncc3)(CCc3ccncc3)C2=O)cc1,-23.6
5,Cc1cc(N2C(=O)c3ccccc3C2=O)n(C)n1,9.7
6,COc1cc(OC)cc(C(=O)NNC(=O)c2cc(S(=O)(=O)N3CCOCC3)ccc2F)c1,-1.89
7,COc1ccc(-n2nc(C(=O)NCC(=O)NC3CCCCCC3)c3ccccc3c2=O)c(OC)c1,11.1
8,O=C(CN1CCC(n2nnc3cc(C(F)(F)F)ccc32)CC1)NNC(=O)c1ccco1,-24.6
9,O=C(COC(=O)c1ccccc1F)Nc1cc(S(=O)(=O)N2CCOCC2)ccc1N1CCCC1,-13.5
10,O=C(NCCc1ccc(Cl)cc1)c1ccc(CS(=O)Cc2ccc(Cl)cc2)o1 (stereo not drawn),-39.8
11,CN1C(C(=O)NCC2CC2)CC2Cn3c(nc4cc(Cl)c(Cl)cc43)C21 (stereo not drawn),-34.3
12,COc1cccc(OCc2cc(C(=O)N(Cc3nccn3C)C(C)C)no2)c1,8.5
13,Cc1ccccc1NC(=O)CSc1nnnn1C,6.94
14,CCOc1ccc(S(=O)(=O)Nc2cccc(C(=O)N(C)Cc3cccc(OC)c3OC)c2)cc1,-11.6
15,CCCC(=O)NC(=S)Nc1cccc(NC(=O)c2ccc(Cl)cc2Cl)c1,11.6
16,COc1ccc(C(=O)COC(=O)CCc2ccccc2)cc1,-11.4
17,Cc1ccc(NC(=O)N2CCC(C(=O)NCc3ccc(F)cc3)CC2)cc1,-52.2
18,OCCN(Cc1ccccc1)Cc1ccc(Cl)cc1,-73
19,COc1ccccc1C(=O)NC(CCSC)C(=O)NCC(c1cccs1)N(C)C (stereo not drawn),2.41
